AmpC inh no detg: AmpC beta-lactamase inhibition without detergent; P00811; AmpC nitrocefin hydrolysis, absorbance 480 nm, 0.0001% Triton; Potency, µM (doses to about 57.1 µM), most hits filed as inhibitors; actives 0.52% (n = 330,000); further: nearly all actives have a fitted effect of over 20% in size
Target sequence (P00811 whole entry, looked up): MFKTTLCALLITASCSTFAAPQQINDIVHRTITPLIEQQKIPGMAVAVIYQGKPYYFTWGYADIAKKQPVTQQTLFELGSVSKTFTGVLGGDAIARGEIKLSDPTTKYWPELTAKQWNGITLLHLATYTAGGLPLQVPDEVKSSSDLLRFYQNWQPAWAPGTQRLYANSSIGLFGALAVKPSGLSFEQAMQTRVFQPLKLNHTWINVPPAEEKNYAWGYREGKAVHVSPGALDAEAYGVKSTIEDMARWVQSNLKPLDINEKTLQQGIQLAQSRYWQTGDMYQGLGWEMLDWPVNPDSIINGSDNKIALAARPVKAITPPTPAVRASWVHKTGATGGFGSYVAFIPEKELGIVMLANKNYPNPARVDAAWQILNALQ
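AmpC (5.3 nM in the dispensed reagent) in 20 mM phosphate pH 7.0 with 0.01% (detergent screen) or 0.0001% Triton X-100 was preincubated with compounds for 15 min at room temperature. Nitrocefin was then added from an 800 uM solution, and hydrolysis was followed at 480 nm.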
Shiga toxin inh: blocks Shiga toxin action in Vero cells; Vero cells, Shiga toxin protein synthesis inhibition reporter; inhibition, % at 38.7 µM; actives 9.2% (n = 290,000); AID 2315; in the data active means inhibition mostly above about 28%, no sharp cut-off; inactive means mostly below about 43%
SARS PLpro yeast: blocks SARS-CoV papain-like protease in a yeast assay. AID 485353. S. cerevisiae expressing SARS-CoV PLpro, growth rescue. Potency, µM (doses to about 32.9 µM), actives largely listed as activators. actives 0.19% (n = 330,000); calls by dose curve; further: nearly all actives have a fitted effect of over 55% in size
AMA1 RON2 block: disrupts binding of P. falciparum AMA1 to RON2; AlphaScreen AMA1-biotinylated RON2 peptide binding; Potency, µM (doses to about 58.2 µM), actives largely listed as inhibitors; actives 0.2% (n = 360,000); AID 720542; further: nearly all actives have a fitted effect of over 45% in size
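AMA1 (3D7) with his tag at 25 nM final met compounds first, then biotinylated RON2 peptide at 25 nM; detection used donor plus acceptor beads, 10 µg/mL apiece, read by AlphaScreen after 30 min at room temperature.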
CHX counter: counter-screen hit for Shiga toxin inhibitors, cycloheximide. cell reporter, cycloheximide protein synthesis inhibition counterscreen. max response, %. actives 12% (n = 300,000); in the data active means max response mostly above about 13%, no sharp cut-off; inactive means mostly below about 14%; further: read at 38.3 µM for the half of the compounds with a filed dose
AmpC inh detg: blocks E. coli AmpC beta-lactamase in detergent assay; P00811; actives 0.041% (n = 370,000); Potency, µM (titrated, usually from 114 µM), hits mostly inhibitors; AmpC hydrolysis of nitrocefin, absorbance 480 nm, 0.01% Triton; further: nearly all actives have a fitted effect of over 25% in size
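20 mM phosphate pH 7.0 + 0.01% (detergent screen) or 0.0001% Triton X-100; 5.3 nM AmpC reagent; cpd preinc 15 min RT; nitrocefin (800 uM stock) to start; A480 q20 s × 4 min; Activity was normalised to no-enzyme and no-compound control wells.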
Large screens that a line does not name were inactive. The entries come from a sample that favours hits as a whole. Unless noted, the call rests on the fitted dose curve; in most records, active means well fitted curve in the direction sought with a large enough effect; inconclusive means small, poorly fitted or top-dose-only effect, or another doubt; inactive means no such curve, though single readings can be large; an effect the other way counts as inactive or inconclusive.

Cc1cc(C)n(CC(=O)NNC(=O)COc2ccc(F)cc2Br)n1	none (no result: Shiga toxin inh, CHX counter)
Cc1ccc(Nc2cccccc2=O)cc1	CHX counter 16, AmpC inh detg inconclusive
COc1ccccc1NC(=O)c1ccccc1NC(=O)c1ccccc1C(=O)O	CHX counter 16 (no result: Shiga toxin inh)
O=[N+]([O-])c1ccc(/C=N/Nc2nc3ccccc3o2)cc1	Shiga toxin inh 48, CHX counter 31
O=C(CSc1ccc(-c2ccco2)nn1)NC1CCCCC1	none
O=C(Nc1cc(C(F)(F)F)ccc1Cl)c1noc2c1CCCCC2	none (no result: AmpC inh no detg, Shiga toxin inh, SARS PLpro yeast, AMA1 RON2 block, CHX counter)
O=C(CSCc1nc2cccnc2n1C1CCCCC1)NCc1cccc(Br)c1	none (no result: AmpC inh no detg, Shiga toxin inh, SARS PLpro yeast, AMA1 RON2 block, CHX counter)
CCCNC(=S)Nc1ccc(Cl)cc1Cl	Shiga toxin inh 40.8, SARS PLpro yeast inconclusive
Cc1cccc(NC(=S)NC(=O)c2ccco2)n1	CHX counter 16
CCc1nn(C)c2c(=O)c(=O)c2n(C)[nH]1	none
COc1ccc(C/C(C)=N/NC(=S)Nc2ccccc2)cc1	Shiga toxin inh 86, SARS PLpro yeast 11µM
COc1cccc(NC(=S)N2CCCC2c2ccc(OC)c(OC)c2)c1 (configuration not stated)	Shiga toxin inh 52, CHX counter 33
Cc1ccc(NC(=O)C2CCN(S(=O)(=O)c3ccc4[nH]c(=O)ccc4c3)CC2)cc1C	none (no result: AmpC inh no detg, Shiga toxin inh, SARS PLpro yeast, AMA1 RON2 block, CHX counter)
CCOC(=O)NC(=O)/C(C#N)=C\Nc1ccc(Cl)cc1Cl	CHX counter 32
Cc1ccc(N/C=C2\CCCCC2=O)nc1	Shiga toxin inh 107, CHX counter 58
O=C(O)Cc1sc(N/N=C\c2ccccc2)nc1-c1ccccc1	AmpC inh no detg inconclusive, Shiga toxin inh 58, CHX counter 53, AmpC inh detg inconclusive
CCOCCCNC(=O)c1ccc2c(c1)OCO2	Shiga toxin inh 58, CHX counter 23
CCN1CCN(C(=O)c2ccc(CSc3ccc(C)cc3)cc2)CC1	none
O=C1NC(=S)N(C(=O)c2ccc(F)cc2)/C1=C/c1cccnc1	none
N/C(=N\OC(=O)CCC1CCCC1)c1ccc(Br)cc1	none
CC(C)C(NC(=O)c1ccccc1F)C(=O)OCC(=O)c1ccc(F)cc1 (configuration not stated)	Shiga toxin inh 94, CHX counter 62
COc1cccc(C(=O)CC(C#N)c2ccc(F)cc2)c1 (configuration not stated)	Shiga toxin inh 26
CC(C)CC1c2[nH]c3ccccc3c2CCN1C(=O)C1CCOCC1 (configuration not stated)	none
CCC1CCCCN1S(=O)(=O)c1ccc(S(=O)(=O)N(Cc2ccccn2)CC2CCCO2)cc1 (configuration not stated)	none
N#Cc1ccccc1NC(=O)c1ccc(-c2ccccc2Cl)o1	Shiga toxin inh 123, CHX counter 30
COc1cc(/C=C(/C#N)c2nc3ccccc3[nH]2)ccc1Oc1ncccc1[N+](=O)[O-]	CHX counter 13
Clc1ccc2oc(SCc3cccnc3)nc2c1	Shiga toxin inh 66, CHX counter 23
CCC(=O)n1nc(-c2ccc(OC)cc2)nc1SC	Shiga toxin inh 41.5, CHX counter 30.4
Cc1ccc(NC(=O)CN2C(=O)N/C(=C/c3ccc(C)s3)C2=O)cc1	none
Cc1ccc(C)c(NC(=O)CSc2n[nH]c(-c3ccccn3)n2)c1	none
Cc1ccccc1/C=N/Nc1nc2ccccc2[nH]1	Shiga toxin inh 76, CHX counter 49
O=C(Nc1ccc(-c2cn3ccsc3n2)cc1)C1CC1	Shiga toxin inh 43, CHX counter 61, AmpC inh detg inconclusive
CNc1nc(Nc2ccccc2)nc(OCC(F)(F)F)n1	none
Clc1c(CSc2nc3ccccc3o2)nc2sccn12	Shiga toxin inh 152, CHX counter 30
CCOc1ccc(S(=O)(=O)N(CC)CC(=O)NCc2ccncc2)cc1	none
CCc1ccccc1NC(=O)NC1CCCCC1	SARS PLpro yeast inconclusive, CHX counter 14.2
CN(C)c1cccc(C(=O)N2CCCC(CCC(=O)N3CCN(c4ccccn4)CC3)C2)c1 (configuration not stated)	none
C[C@@H]1CNC(=O)c2c(C(=O)NCc3ccc(CNC(=O)OC(C)(C)C)cc3)ncn21	none (no result: AmpC inh no detg, Shiga toxin inh, SARS PLpro yeast, CHX counter, AmpC inh detg)
COc1ccc(NC(=O)c2cccc(F)c2)cc1Cl	Shiga toxin inh 57, CHX counter 20, AmpC inh detg inconclusive
COc1cccc(-c2cc(C(=O)NCc3ccco3)no2)c1	Shiga toxin inh 86, CHX counter 50
Cc1ccc(NC(=O)C(C)N=C2NS(=O)(=O)c3ccccc32)cc1F (configuration not stated)	Shiga toxin inh 63.4, CHX counter 28.7
CCOC(=O)CCSc1nc(C)c2cc(C)ccc2n1	Shiga toxin inh 75.4, CHX counter 30.4
Cc1ccccc1NC(=O)CCC(=O)N1CC(C)Sc2ccccc21 (configuration not stated)	none (no result: AmpC inh no detg, Shiga toxin inh, SARS PLpro yeast, AMA1 RON2 block, CHX counter)
NCCCC[C@H](NC(=O)[C@@H]1CCCN1C(=O)[C@@H](N)CCCN=C(N)N)C(=O)N1CCC[C@H]1C(=O)N[C@@H](CCC(N)=O)C(=O)N[C@@H](CCC(N)=O)C(=O)N[C@@H](Cc1ccccc1)C(=O)O	none (no result: AmpC inh no detg, SARS PLpro yeast, AMA1 RON2 block, AmpC inh detg)
Cc1ccc(-c2noc(CCC(=O)N3CCN(c4cc(C)ccc4C)CC3)n2)cc1	none (no result: Shiga toxin inh, CHX counter, AmpC inh detg)
CC1CCN(CCCCOc2ccccc2F)CC1	AmpC inh detg inconclusive
O=[N+]([O-])c1ccccc1C=NNC(=S)NN=Cc1ccccc1[N+](=O)[O-]	none (no result: AmpC inh no detg, Shiga toxin inh, SARS PLpro yeast, CHX counter, AmpC inh detg)
COc1ccc(Cn2nnc(C(=O)Nc3ccc4c(c3)OCCO4)c2N)cc1Br	CHX counter 17
COc1ccc(C=NNC(=S)Nc2ccc(F)cc2)cc1OC	none (no result: AmpC inh no detg, Shiga toxin inh, SARS PLpro yeast, CHX counter, AmpC inh detg)
Cc1nc2ccccc2c(=O)n1Cc1ccco1	none
CC(=O)c1cccc(NS(=O)(=O)c2ccc(N/C=C\C(=O)c3ccc(C)cc3)cc2)c1	none
CC1=CC(=O)CC(C)(C)[C@@]1(O)/C=C/[C@@H](C)O[C@@H]1O[C@H](CO)[C@@H](O)[C@H](O)[C@H]1O	none (no result: Shiga toxin inh, CHX counter, AmpC inh detg)
Clc1ccc(N/N=C/c2cccnc2)cc1	Shiga toxin inh 30
CCC1(CC)COP(=O)(OCC(Cl)CCl)OC1 (configuration not stated)	none (no result: AmpC inh no detg, Shiga toxin inh, SARS PLpro yeast, CHX counter, AmpC inh detg)
Cc1ccc(Cc2cnc(NC(=O)c3cccs3)s2)cc1	Shiga toxin inh 192, SARS PLpro yeast inconclusive, CHX counter 46
CN(C)c1ccc(CNC(=O)C2(C)Cc3c(-c4cccc(C(F)(F)F)c4)ccnc3O2)cc1 (configuration not stated)	AMA1 RON2 block 25µM (no result: AmpC inh no detg, Shiga toxin inh, SARS PLpro yeast, CHX counter, AmpC inh detg)
O=C(Cc1cccc2ccccc12)Nc1ccc(O)cc1C(=O)O	none
CCCc1ccc(OCc2ccc(C(=O)O)o2)c(OC)c1	Shiga toxin inh 133.5, CHX counter 74.4
Cc1cc(C(=O)N/N=C2\CCCC(=O)C2)c(C)o1	none (no result: Shiga toxin inh, CHX counter)
CCOc1cc(C=O)ccc1OCCSc1ccc(C)cc1	none
Cc1ccc(S(=O)(=O)N2CCC(C(=O)Nc3ccccc3N3CCCC3)CC2)cc1	none (no result: Shiga toxin inh, CHX counter)

Screens (PubChem BioAssay)
